Rows were chosen to be rich in hits. Some 6.6% of all compounds tested hit in one or more screens of this group.
SW480 rerep: DNA re-replication induction in SW480 cells; SW480 DNA re-replication, Hoechst DNA content imaging, 48 h; Potency, µM (doses to about 46.1 µM), without a hit: top-dose re-replication activation, most hits filed as activators; hit rate 1.8% among 340,000; further: % of control where 0% means no effect; nearly all actives have a fitted effect of over 55% in size
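First, 250 cells per well were seeded. Next, compound or vehicle (23 nL) was pinned in, plates sat 48 hr at 37 C. Finally Hoechst was added for 40 min before fluorescence scanning.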
KB-3-1 cytotox: kills parental KB-3-1 adenocarcinoma cells | KB-3-1 viability, CellTiter-Glo ATP luminescence, 72 h | Potency, µM (titrated, usually from 46.1 µM), usual class: cytotoxic | hit rate 1.4% among 400,000 | AID 1347075; further: on the % scale 0 is the no-effect control and ±100 the full control effect; nearly all actives have a fitted effect of over 60% in size
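KB-3-1 cells, DMEM (no phenol red) + 10% FBS; compound by pin transfer, 72 h, 37 °C. Readout: CellTiter-Glo luminescence after 10 min. Data normalized, curve-fitted.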
MCF10A rereplic: induces DNA re-replication in MCF 10a normal breast cells. hit rate 2.9% among 350,000. Potency, µM (doses to about 46.1 µM), for inactives: top-dose activity, positive = re-replication, hits mostly activators. MCF 10A DNA re-replication, Hoechst nuclear intensity, 48 h; further: % of control where 0% means no effect; nearly all actives have a fitted effect of over 50% in size
KB-V1 cytotox: KB-V1 MDR subline cytotoxicity; Potency, µM (highest dose often 46.1 µM), hits mostly cytotoxic; KB-V1 MDR cells viability, CellTiter-Glo, 72 h; hit rate 3.4% among 400,000; further: on the % scale 0 is the no-effect control and ±100 the full control effect; nearly all actives have a fitted effect of over 60% in size
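In this primary screen, KB-V1 cells overexpressing P-gp are incubated with library compounds (lowest to highest concentration) for 72 h at 37 degrees C before a luminescent ATP viability read.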
RGS4 inhibitor: human RGS4 inhibition | AID 504845 | Transcreener GDP fluorescence polarization, RGS4-accelerated GTP hydrolysis | P49798 | Potency, µM (doses to about 114 µM), inactives show at the top dose activity change, negative = inhibition, hits mostly inhibitors | hit rate 0.039% among 390,000; further: on the % scale 0 is the no-effect control and ±100 the full control effect; nearly all actives have a fitted effect of over 75% in size
Target sequence (P49798 whole entry, looked up): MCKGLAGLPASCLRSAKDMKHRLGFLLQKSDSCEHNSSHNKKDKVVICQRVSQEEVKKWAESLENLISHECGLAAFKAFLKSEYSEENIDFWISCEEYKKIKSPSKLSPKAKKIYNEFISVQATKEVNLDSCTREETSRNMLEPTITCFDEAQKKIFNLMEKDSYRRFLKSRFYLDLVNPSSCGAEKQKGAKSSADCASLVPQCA
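MLSMR compounds (23 nl, pin-transferred) preincubated 10 min at room temperature with a 500nM (2x) first reagent, then RGS4 at 900nM (2x) plus Transcreener GDP mix added; fluorescence polarization (620/688 nm) read before and after 90 min at 30 °C.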
PTAP TSG101 blk: blocks PTAP/TSG101 interaction to inhibit HIV-1 budding; Q99816; Fluorescence polarization, FITC-PTAP peptide / Tsg101 binding; Potency, µM (top dose mostly 115 µM), inactives show at the highest dose activity change, negative = inhibition, most hits filed as inhibitors; AID 493005; 340,000 tested, under 10 active; active means well fitted inhibition curve with a large enough effect in the main read-out, with a control signal flat, not every such curve was filed as active; inconclusive means small, poorly fitted or top-dose-only effect, or effect the other way, or a change in a side signal; inactive means no such curve, though single readings can be large or run the other way; further: % of control where 0% means no effect
Target sequence (Q99816 whole entry, looked up): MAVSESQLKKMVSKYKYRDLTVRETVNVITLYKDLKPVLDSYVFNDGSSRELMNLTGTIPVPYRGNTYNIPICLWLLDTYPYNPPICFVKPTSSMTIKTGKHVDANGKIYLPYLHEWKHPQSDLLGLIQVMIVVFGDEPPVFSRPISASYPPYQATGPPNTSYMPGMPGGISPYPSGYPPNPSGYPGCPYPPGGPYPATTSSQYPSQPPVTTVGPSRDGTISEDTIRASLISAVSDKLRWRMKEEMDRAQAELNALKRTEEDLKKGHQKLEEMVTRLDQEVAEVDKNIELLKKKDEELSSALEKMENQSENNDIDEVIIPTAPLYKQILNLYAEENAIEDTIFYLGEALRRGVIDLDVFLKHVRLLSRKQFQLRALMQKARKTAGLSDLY
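Tsg101 binding domain (10 uM final) was mixed with compound and a FITC-labeled PTAP peptide (50 nM final) in HEPES pH 7.5 buffer with NaCl, Tween 20, EDTA and TCEP; fluorescence polarization was read after 20 min at r.t.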
Starred values were filed as active, the others as inactive. Unless noted, the call rests on the fitted dose curve; in most records, active means well fitted curve in the direction sought with a large enough effect; inconclusive means small, poorly fitted or top-dose-only effect, or another doubt; inactive means no such curve, though single readings can be large; an effect the other way counts as inactive or inconclusive. Potency means the concentration at half of the fitted maximal effect.

For C=C(c1ccc2ccccc2n1)c1cccs1 the results were KB-3-1 cytotox 11.6µM* and KB-V1 cytotox inactive.
`CN(C)c1ccc(/C=C2\C=Cc3ccccc32)cc1F` gave KB-3-1 cytotox inactive and KB-V1 cytotox inactive.
Screening NC(=O)c1ccc2c(=O)n3c(-c4cc(Cl)c(N)c(Cl)c4)csc3nc2c1 returned SW480 rerep 29.9%, KB-3-1 cytotox 23.1µM*, MCF10A rereplic inconclusive, KB-V1 cytotox inactive, RGS4 inhibitor inconclusive and PTAP TSG101 blk 0.2%.
Screening Cc1ccc(C(=O)Nc2ccc3c(c2)N(C)C(=O)c2ccccc2S3)cc1 returned KB-3-1 cytotox 16.4µM*, KB-V1 cytotox inconclusive and RGS4 inhibitor -6.0%.
`CC(=O)Nc1ccc(Cl)c(C(N)=O)c1` gave SW480 rerep -7.3%, KB-3-1 cytotox inactive, MCF10A rereplic -8.2%, KB-V1 cytotox inactive and RGS4 inhibitor 21.1%.
Screening Cc1ccc(-c2csc(=Nc3cccnc3)n2CCCn2ccnc2)cc1C returned SW480 rerep -1.1%, KB-3-1 cytotox 16.4µM*, MCF10A rereplic inconclusive, KB-V1 cytotox 7.31µM*, RGS4 inhibitor 4.1% and PTAP TSG101 blk -0.1%.
COc1ccc(C(=O)Nc2cccc(/C=C/c3nc4ccccc4c(=O)[nH]3)c2)cc1 was read as SW480 rerep inconclusive, KB-3-1 cytotox inconclusive, MCF10A rereplic 6.51µM*, KB-V1 cytotox inactive, RGS4 inhibitor 3.5% and PTAP TSG101 blk -2.3%.
For O=C(CN1C(=O)COc2ccc(S(=O)(=O)N3CCCCCC3)cc21)NCCc1ccccc1 the results were RGS4 inhibitor 10.9%.
CCOC(=O)N1CCc2c(sc3c2c(=O)n(CCc2ccccc2)c(=O)n3Cc2cc(C)ccc2C)C1 was read as RGS4 inhibitor 24.7%.
`COc1ccc(N2CCN(C(=O)CN3C(=O)NC(C)(c4ccc5ccccc5c4)C3=O)CC2)cc1` (centres undefined) gave SW480 rerep 13.9%, KB-3-1 cytotox 23.1µM*, MCF10A rereplic 3.4%, KB-V1 cytotox 2.31µM*, RGS4 inhibitor 2.5% and PTAP TSG101 blk 3.8%.
Screening COc1ccc(N2CCOCC2)c(NC(=O)c2cc3ccccc3o2)c1 returned SW480 rerep inconclusive, KB-3-1 cytotox inactive, MCF10A rereplic inconclusive, KB-V1 cytotox 11.6µM*, RGS4 inhibitor 21.3% and PTAP TSG101 blk -6.6%.
`CCN1CCN(c2nc(SC)nc3sc4c(c23)CC(C)(C)OC4)CC1` gave SW480 rerep -3.6%, KB-3-1 cytotox inactive, MCF10A rereplic 1.2%, KB-V1 cytotox 8.2µM*, RGS4 inhibitor 9.0% and PTAP TSG101 blk -3.2%.
`COc1ccc(NC(=O)N2CCC(c3nc(-c4cccs4)no3)CC2)cc1` gave SW480 rerep -9.6%, KB-3-1 cytotox inactive, MCF10A rereplic 8.9%, KB-V1 cytotox 6.51µM*, RGS4 inhibitor 1.7% and PTAP TSG101 blk -11.2%.
Screening COc1ccc(-c2nc3sc(CCNC(=O)c4cc(Cl)ccc4OC)c(C)n3n2)cc1 returned KB-3-1 cytotox inactive, KB-V1 cytotox inactive and RGS4 inhibitor 3.9%.
Screening Fc1ccc2cnc(-c3ccccc3F)cc2c1 returned SW480 rerep -13.6%, KB-3-1 cytotox inactive, MCF10A rereplic 18.4µM*, KB-V1 cytotox inactive and RGS4 inhibitor -3.0%.
For COc1ccc(CCC(=O)NO)cc1 the results were KB-3-1 cytotox inactive and KB-V1 cytotox inconclusive.
For CC(C)CCNC(=S)Nc1ccc([N+](=O)[O-])cc1 the results were SW480 rerep inconclusive, KB-3-1 cytotox inconclusive, MCF10A rereplic inconclusive, KB-V1 cytotox inconclusive, RGS4 inhibitor -26.7% and PTAP TSG101 blk 0.1%.
For Cc1cc(N2CCOCC2)c(F)cc1C(=O)c1ccccc1 the results were SW480 rerep -6.8%, KB-3-1 cytotox inactive, MCF10A rereplic 4.3%, KB-V1 cytotox 18.4µM*, RGS4 inhibitor -0.8% and PTAP TSG101 blk -6.9%.
CN(C)c1oc(-c2ccc(OCc3ccccc3)cc2)nc1C#N was read as SW480 rerep -97.0%, KB-3-1 cytotox inactive, MCF10A rereplic inconclusive, KB-V1 cytotox 20.6µM*, RGS4 inhibitor -21.2% and PTAP TSG101 blk 0.0%.
Screening CCCN1CCC(NC(=S)Nc2ccc([N+](=O)[O-])cc2)CC1 returned SW480 rerep -6.9%, KB-3-1 cytotox inactive, MCF10A rereplic 15.8%, KB-V1 cytotox inactive, RGS4 inhibitor 2.7% and PTAP TSG101 blk -1.0%.
`O=C(C1CCCN(c2ncnc3c2nc2n3CCCCC2)C1)N1CCN(c2cccc(Cl)c2)CC1` (centres undefined) gave SW480 rerep -32.9%, KB-3-1 cytotox inconclusive, MCF10A rereplic inconclusive, KB-V1 cytotox 23.1µM*, RGS4 inhibitor -22.2% and PTAP TSG101 blk -5.2%.
`O=C(O)/C=C/c1ccc2ccccc2c1` gave KB-3-1 cytotox inactive and KB-V1 cytotox inactive.
COc1ccc(OC)c(-c2nc3c(C#N)c[nH]n3c2NC2CCCCC2)c1 was read as KB-3-1 cytotox inactive, KB-V1 cytotox inactive and RGS4 inhibitor 7.7%.
`COc1ccc(Nc2ncnc3c2nc2n3CCCCC2)cc1` gave KB-3-1 cytotox inactive, KB-V1 cytotox inactive and RGS4 inhibitor -0.9%.
CCOC(=O)COc1cc(-n2c(=S)[nH]c3cc(OC)c(OC)cc3c2=O)c(Cl)cc1Cl was read as SW480 rerep -4.8%, KB-3-1 cytotox inactive, MCF10A rereplic 23.1µM*, KB-V1 cytotox inactive, RGS4 inhibitor -9.0% and PTAP TSG101 blk 0.7%.
CN(C)CCCNc1oc(/C=C/c2ccc(F)cc2)nc1C#N was read as RGS4 inhibitor 21.4%.

From PubChem
